Consider seven compounds from PubChem BioAssay (Tox21).

A number with no mark means an inactive call. Records with an inconclusive call do not appear. The source made the active and inactive calls. Unless noted, the call rests on the fitted dose curve; in most records, active means well fitted curve in the direction sought with a large enough effect in the repeat runs; inconclusive means weak or mixed curves; inactive means no such curve, though single readings can be large; an effect the other way counts as inactive or inconclusive.

Assay [1] in a line: Human pregnane X receptor (PXR) small molecule agonists, qHTS cell viability counter screen (AID 1346977). Further: nearly all actives have a fitted effect of over 50% in size. The method in brief: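 Cytotoxicity counter screen run in the same wells as the PXR luciferase assay, using PXR-Luc HepG2 cells in charcoal-stripped serum medium. Viability: CellTiter-Fluor fluorescence after 24hr compound treatment.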
Assay [2] in a line: Caspase-3/7 induction in HepG2 cells by small molecules, qHTS assay (AID 1346978). Further: nearly all actives have a fitted effect of over 15% in size. The method in brief:
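Wild-type HepG2 cells (2,000/well) were settled 5 h at 37 C, 5% CO2, then exposed to compounds in DMSO for 17 h. Caspase-3/7 activity was read by luminescence 30 min after adding Caspase-Glo 3/7 reagent at room temperature.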

Assay [3] in a line: Caspase-3/7 induction in CHO-K1 cells by small molecules, qHTS cell viability counter screen (AID 1346979). Further: nearly all actives have a fitted effect of over 35% in size. The method in brief:
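Cytotoxicity counter screen run in parallel with the caspase-3/7 assay: CHO-K1 cells, 16hr compound treatment at 37C, then CellTiter-Fluor for 1hr before fluorescence reading.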

Assay [4] is described as follows: Caspase-3/7 induction in CHO-K1 cells by small molecules, qHTS assay (AID 1346980). Further: nearly all actives have a fitted effect of over 15% in size. The procedure, abridged:
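Wild-type cells were seeded at 1,500 per well and settled 5 hr at 37 C, 5% CO2, then exposed to DMSO-dissolved compounds for 17 hr. Caspase-Glo 3/7 reagent was added, and luminescence was read after 30min at room temperature.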

Assay [5] can be described thus: Caspase-3/7 induction in HepG2 cells by small molecules, qHTS cell viability counter screen (AID 1346981). Further: series mostly up to about 92 µM; nearly all actives have a fitted effect of over 30% in size. The procedure, abridged: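 Fluorescence read-out of live-cell protease activity (CellTiter-Fluor) after 1 hr with reagent. This was measured in the same wells as the caspase-3/7 luminescence, on HepG2 cells exposed to DMSO-dissolved compounds for 16 hr at 37 C.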

Assay [6] deals with Nuclear receptor subfamily 1 group I member 2 (Homo sapiens) (UniProt O75469). As to the kind of experiment: Human pregnane X receptor (PXR) small molecule agonists, qHTS assay (AID 1346982). Further: nearly all actives have a fitted effect of over 35% in size. The procedure, abridged:
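HepG2 PXR-Luc reporter line, 5% charcoal-stripped FBS; 5 hr pre-incubation, compound (DMSO) 24 hr at 37 C/5% CO2; ONE-Glo 30 min RT; luminescence read-out.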

The target of assay [7] is Acetylcholinesterase (Homo sapiens) (UniProt P22303). As to the kind of experiment: Acetylcholinesterase (AChE) small molecule antagonists: colormetric cell-based qHTS assay (AID 1347395; calls by dose curve; further: nearly all actives have a fitted effect of over 30% in size). The method in brief: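 Cells (SH-SY5Y, 2,000 per well) are seeded and left overnight at 37 C. Compound is added for 30 min, then DTNB and acetylthiocholine for a further 90 min at 37 C before absorbance-based thiocholine detection.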
Acetylcholinesterase (Homo sapiens), sequence (P22303 whole entry, looked up): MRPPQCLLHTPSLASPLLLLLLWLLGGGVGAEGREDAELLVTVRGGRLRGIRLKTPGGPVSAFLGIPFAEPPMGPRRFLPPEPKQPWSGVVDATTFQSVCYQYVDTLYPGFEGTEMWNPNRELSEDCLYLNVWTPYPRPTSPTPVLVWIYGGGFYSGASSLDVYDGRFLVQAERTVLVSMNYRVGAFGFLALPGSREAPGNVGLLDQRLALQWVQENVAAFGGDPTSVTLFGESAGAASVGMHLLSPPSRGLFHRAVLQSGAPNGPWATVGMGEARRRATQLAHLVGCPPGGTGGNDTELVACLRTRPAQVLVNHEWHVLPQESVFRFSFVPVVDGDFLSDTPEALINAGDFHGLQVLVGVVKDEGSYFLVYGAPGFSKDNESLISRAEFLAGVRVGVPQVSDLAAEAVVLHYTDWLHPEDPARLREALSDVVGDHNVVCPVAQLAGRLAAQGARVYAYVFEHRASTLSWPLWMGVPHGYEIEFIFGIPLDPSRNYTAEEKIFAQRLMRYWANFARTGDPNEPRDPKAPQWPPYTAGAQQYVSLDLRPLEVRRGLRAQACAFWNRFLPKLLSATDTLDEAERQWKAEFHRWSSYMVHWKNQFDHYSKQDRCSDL

The target is the same in assay [8]. As to the kind of experiment: Acetylcholinesterase (AChE) small molecule antagonists: enzyme-based qHTS assay (AID 1347397; calls by dose curve; further: nearly all actives have a fitted effect of over 55% in size). As to conditions: Potency: AChE enzyme activity inhibition; outcome: AChE enzyme activity inhibition. The method in brief:
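Tox21 library chemicals are tested in qHTS format against recombinant human AChE. The enzyme, dispensed at 50 mU/mL, sits with compound for 30 min at room temperature. A DTNB–acetylthiocholine cocktail follows, and colour is read after 10 min.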

Assay [9] shares this target. As to the kind of experiment: Acetylcholinesterase (AChE) small molecule antagonists: fluorescence cell-based qHTS assay (AID 1347398; calls by dose curve; further: nearly all actives have a fitted effect of over 50% in size). Particulars: Potency: AChE activity; outcome: AChE activity. The method in brief: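 Cellular AChE inhibition: SH-SY5Y cells treated with test chemical for 30 min at 37 C, then acetylthiocholine hydrolysis followed over 40 min at room temperature via thiocholine-reactive Thiolite Green fluorescence (490/520 nm).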

For assay [10] the target is unchanged. Nature of the assay: Acetylcholinesterase (AChE) small molecule antagonists: enzyme-based qHTS assay with human liver microsomes (AID 1347399; calls by dose curve; further: nearly all actives have a fitted effect of over 60% in size). As to conditions: Potency: qHTS inhibition; outcome: qHTS inhibition. The procedure, abridged:
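Recombinant human AChE (50 mU/mL in the enzyme mix) and human liver microsomes (0.25 mg/mL final) were preincubated with compound and NADPH (0.25 mg/mL final) for 30 min at 37 C. Acetylthiocholine/DTNB was then added; thiocholine was read colorimetrically after 10 min at room temperature.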

Assay [11] addresses Cytochrome P450 2D6 (Homo sapiens) (UniProt P10635). As to the kind of experiment: Cytochrome P450 Family 2 Subfamily D Member 6 (CYP2D6) small molecule antagonists: luciferase reporter qHTS assay (AID 1671196). Further: nearly all actives have a fitted effect of over 50% in size. Further: potency means the concentration at half of the fitted maximal effect. The procedure, abridged: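 Luminogenic proluciferin substrate, CYP2D6 enzyme; 10 min RT preincubation with compound, NADPH regeneration system added, 1 h RT. Stop/detection reagent, 20 min RT, luminescence read (RLU). Signal proportional to CYP activity.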

Assay [12] addresses Cytochrome P450 2C19 (Homo sapiens) (UniProt P33261). As to the kind of experiment: Cytochrome P450 Family 2 Subfamily C Member 19 (CYP2C19) small molecule antagonists: luciferase reporter qHTS assay (AID 1671197). Further: nearly all actives have a fitted effect of over 65% in size. Further: potency means the concentration at half of the fitted maximal effect. The procedure, abridged: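 First, compounds are pinned into enzyme-substrate mix and held 10 min at room temperature. Second, NADPH regeneration solution is added and plates incubate 1 h at 37C. Third, detection reagent is added and luminescence read after 20 min.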

For assay [13], the target named is Cytochrome P450 2C9 (Homo sapiens) (UniProt P11712). Nature of the assay: Cytochrome P450 Family 2 Subfamily C Member 9 (CYP2C9) small molecule antagonists: luciferase reporter qHTS assay (AID 1671198). Further: nearly all actives have a fitted effect of over 50% in size. Further: potency means the concentration at half of the fitted maximal effect. The procedure, abridged:
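CYP2C9 activity was measured with a P450-Glo proluciferin substrate. Enzyme–substrate mix was held with compound for 10 min at room temperature, then NADPH regeneration solution was added for 1 h at 37C. Luciferin product was read as luminescence.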

The target in assay [14] is Cytochrome P450 1A2 (Homo sapiens) (UniProt P05177). As to the kind of experiment: Cytochrome P450 Family 1 Subfamily A Member 2 (CYP1A2) small molecule antagonists: luciferase reporter qHTS assay (AID 1671199). Further: nearly all actives have a fitted effect of over 50% in size. Further: potency means the concentration at half of the fitted maximal effect. The method in brief: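 Luminescence readout (relative luminescence units) after luciferin detection reagent, 20 min RT. Preceded by 1 h room-temperature CYP1A2 reaction with NADPH regeneration solution following 10 min compound preincubation with enzyme and proluciferin substrate. Furafylline positive control.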
Cytochrome P450 1A2 (Homo sapiens), sequence (P05177 whole entry, looked up): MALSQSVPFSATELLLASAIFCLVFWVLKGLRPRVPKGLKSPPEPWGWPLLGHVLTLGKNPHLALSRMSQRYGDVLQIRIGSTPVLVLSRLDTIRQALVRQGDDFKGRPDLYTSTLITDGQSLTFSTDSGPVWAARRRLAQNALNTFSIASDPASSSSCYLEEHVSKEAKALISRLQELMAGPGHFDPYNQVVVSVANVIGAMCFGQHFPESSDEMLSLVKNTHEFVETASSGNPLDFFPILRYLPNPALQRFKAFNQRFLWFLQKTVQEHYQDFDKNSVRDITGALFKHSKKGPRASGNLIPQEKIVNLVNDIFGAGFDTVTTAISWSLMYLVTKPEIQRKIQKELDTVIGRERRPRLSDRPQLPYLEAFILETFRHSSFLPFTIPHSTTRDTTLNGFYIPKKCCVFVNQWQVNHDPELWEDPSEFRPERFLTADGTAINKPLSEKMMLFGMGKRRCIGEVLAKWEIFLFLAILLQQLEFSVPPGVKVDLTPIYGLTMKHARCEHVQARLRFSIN

Assay [15] deals with Voltage-gated inwardly rectifying potassium channel KCNH2 (Homo sapiens) (UniProt Q12809). As to the kind of experiment: Human Ether-a-go-go-Related Gene (hERG) channel small molecule antagonists: fluorescence cell-based qHTS assay (AID 1671200). The procedure, abridged: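 Fluorescence at 540 nm emission (480 nm excitation) was recorded kinetically for 2 min at 1-second intervals once the thallium-containing stimulus reached cells previously loaded with FluxOR II dye.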

The target of assay [16] is Cytochrome P450 3A4 (Homo sapiens) (UniProt P08684). As to the kind of experiment: Cytochrome P450 Family 3 Subfamily A Member 4 (CYP3A4) small molecule antagonists: luciferase reporter qHTS assay (AID 1671201). Further: nearly all actives have a fitted effect of over 50% in size. Further: potency means the concentration at half of the fitted maximal effect. The method in brief: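 qHTS, 1536-well. CYP3A4 + proluciferin substrate, cpd 10 min RT → NADPH regen 1 h RT → detection reagent 20 min → luminescence (RLU). Ketoconazole positive control.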
Cytochrome P450 3A4 (Homo sapiens), sequence (P08684 whole entry, looked up): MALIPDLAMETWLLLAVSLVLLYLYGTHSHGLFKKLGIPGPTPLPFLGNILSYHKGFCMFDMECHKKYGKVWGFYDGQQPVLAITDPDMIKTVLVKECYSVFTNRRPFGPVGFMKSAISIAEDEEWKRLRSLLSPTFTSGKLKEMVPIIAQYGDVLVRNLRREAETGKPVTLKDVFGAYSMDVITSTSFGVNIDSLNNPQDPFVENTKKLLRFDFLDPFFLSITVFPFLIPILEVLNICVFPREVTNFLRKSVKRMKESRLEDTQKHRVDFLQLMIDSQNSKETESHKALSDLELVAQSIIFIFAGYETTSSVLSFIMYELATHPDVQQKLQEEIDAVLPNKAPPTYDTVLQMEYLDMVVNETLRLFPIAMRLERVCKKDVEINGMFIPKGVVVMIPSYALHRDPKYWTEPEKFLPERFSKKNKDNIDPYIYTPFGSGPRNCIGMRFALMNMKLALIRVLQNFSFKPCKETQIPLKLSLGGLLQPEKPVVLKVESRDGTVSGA

In assay [17] the target is Nuclear receptor subfamily 1 group I member 2 (Rattus norvegicus) (UniProt Q9R1A7). Nature of the assay: Rat pregnane X receptor (rPXR) activation by small molecules, qHTS assay (AID 1346983). Further: nearly all actives have a fitted effect of over 20% in size. Particulars: rPXR luciferase reporter cells, One-Glo luminescence, 24 h; stronger effect = higher value. The method in brief: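 Cell-based rPXR luciferase reporter assay, 2,000 cells per well, rested 5hr at 37 C before compound addition in DMSO, then 24 hr at 37 C. One-Glo reagent was added and luminescence read after 30 min at room temperature.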
Nuclear receptor subfamily 1 group I member 2 (Rattus norvegicus), sequence (Q9R1A7 whole entry, looked up): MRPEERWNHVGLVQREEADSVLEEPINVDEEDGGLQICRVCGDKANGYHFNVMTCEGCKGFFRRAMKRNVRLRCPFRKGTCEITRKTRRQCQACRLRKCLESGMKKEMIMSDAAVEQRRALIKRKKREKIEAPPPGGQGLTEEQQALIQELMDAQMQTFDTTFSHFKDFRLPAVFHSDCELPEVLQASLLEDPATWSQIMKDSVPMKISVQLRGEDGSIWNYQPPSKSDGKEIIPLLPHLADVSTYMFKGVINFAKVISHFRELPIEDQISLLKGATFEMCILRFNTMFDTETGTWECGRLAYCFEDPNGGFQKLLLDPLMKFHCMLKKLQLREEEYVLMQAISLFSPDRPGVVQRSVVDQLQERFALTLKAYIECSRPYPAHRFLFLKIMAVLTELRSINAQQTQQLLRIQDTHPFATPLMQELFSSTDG

Assay [18] concerns the target Nuclear receptor subfamily 1 group I member 2 (Homo sapiens) (UniProt O75469). Nature of the assay: CYP3A4 induction through human pregnane X receptor (PXR) by small molecules, qHTS assay (AID 1346984). Further: nearly all actives have a fitted effect of over 40% in size. The method in brief: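 HepG2-derived DPX-2 line carrying PXR plus a CYP3A4-promoter luciferase reporter; cells plated 5 hr, compound-exposed 24 hr at 37C. CYP3A4 activity probed with 3uM (final) Luciferin-IPA for 3hr, then luciferase read after One-Glo.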

The target is the same in assay [19]. As to the kind of experiment: Human pregnane X receptor (PXR) activation by small molecules, qHTS assay (AID 1346985). Further: nearly all actives have a fitted effect of over 40% in size. The procedure, abridged: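 DPX-2 cells (HepG2 co-transfected with a PXR response element and a CYP3A4-promoter luciferase construct) were seeded at 2,000 per well, rested 5 hr at 37C, then exposed to DMSO-dissolved compounds for 24 hr. Activation was read as luciferase luminescence.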
On the % scale 0 is the no-effect control and ±100 the full control effect.

Nuclear receptor subfamily 1 group I member 2 (Homo sapiens), sequence (O75469 whole entry, looked up): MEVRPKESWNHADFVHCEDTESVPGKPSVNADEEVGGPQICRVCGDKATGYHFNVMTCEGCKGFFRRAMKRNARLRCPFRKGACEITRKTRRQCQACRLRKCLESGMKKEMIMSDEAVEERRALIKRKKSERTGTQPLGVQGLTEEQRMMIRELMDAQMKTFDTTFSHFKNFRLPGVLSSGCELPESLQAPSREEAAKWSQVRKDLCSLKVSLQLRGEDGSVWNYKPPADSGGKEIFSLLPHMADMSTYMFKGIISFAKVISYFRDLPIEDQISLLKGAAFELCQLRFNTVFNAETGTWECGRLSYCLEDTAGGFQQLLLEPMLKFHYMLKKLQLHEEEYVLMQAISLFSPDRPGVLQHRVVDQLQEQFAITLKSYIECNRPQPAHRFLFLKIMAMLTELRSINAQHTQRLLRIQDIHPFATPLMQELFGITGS
Cytochrome P450 2C19 (Homo sapiens), sequence (P33261 whole entry, looked up): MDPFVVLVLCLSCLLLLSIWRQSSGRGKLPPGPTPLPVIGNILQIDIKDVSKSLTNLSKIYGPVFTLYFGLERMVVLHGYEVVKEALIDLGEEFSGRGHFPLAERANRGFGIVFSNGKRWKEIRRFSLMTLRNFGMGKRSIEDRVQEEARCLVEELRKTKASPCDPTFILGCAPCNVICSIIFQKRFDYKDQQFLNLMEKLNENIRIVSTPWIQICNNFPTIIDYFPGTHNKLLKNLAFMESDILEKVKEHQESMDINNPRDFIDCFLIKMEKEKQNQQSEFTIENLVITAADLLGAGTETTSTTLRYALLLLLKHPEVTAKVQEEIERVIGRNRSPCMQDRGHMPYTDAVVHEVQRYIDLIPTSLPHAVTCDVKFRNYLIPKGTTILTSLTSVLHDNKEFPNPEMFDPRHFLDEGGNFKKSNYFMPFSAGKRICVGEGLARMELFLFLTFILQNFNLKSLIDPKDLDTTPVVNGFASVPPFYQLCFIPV
Cytochrome P450 2C9 (Homo sapiens), sequence (P11712 whole entry, looked up): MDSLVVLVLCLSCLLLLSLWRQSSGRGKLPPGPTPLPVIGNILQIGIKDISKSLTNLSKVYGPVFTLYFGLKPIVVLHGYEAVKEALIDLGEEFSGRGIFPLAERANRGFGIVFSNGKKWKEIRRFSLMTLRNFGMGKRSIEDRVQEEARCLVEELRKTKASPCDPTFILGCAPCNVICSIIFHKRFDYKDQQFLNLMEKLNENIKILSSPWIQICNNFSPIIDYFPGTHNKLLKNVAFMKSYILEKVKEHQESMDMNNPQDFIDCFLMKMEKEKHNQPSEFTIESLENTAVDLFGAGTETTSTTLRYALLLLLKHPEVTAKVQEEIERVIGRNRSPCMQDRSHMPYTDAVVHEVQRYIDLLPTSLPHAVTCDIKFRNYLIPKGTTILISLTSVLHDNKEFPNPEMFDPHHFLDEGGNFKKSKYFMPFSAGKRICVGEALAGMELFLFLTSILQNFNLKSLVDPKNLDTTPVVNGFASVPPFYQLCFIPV
Cytochrome P450 2D6 (Homo sapiens), sequence (P10635 whole entry, looked up): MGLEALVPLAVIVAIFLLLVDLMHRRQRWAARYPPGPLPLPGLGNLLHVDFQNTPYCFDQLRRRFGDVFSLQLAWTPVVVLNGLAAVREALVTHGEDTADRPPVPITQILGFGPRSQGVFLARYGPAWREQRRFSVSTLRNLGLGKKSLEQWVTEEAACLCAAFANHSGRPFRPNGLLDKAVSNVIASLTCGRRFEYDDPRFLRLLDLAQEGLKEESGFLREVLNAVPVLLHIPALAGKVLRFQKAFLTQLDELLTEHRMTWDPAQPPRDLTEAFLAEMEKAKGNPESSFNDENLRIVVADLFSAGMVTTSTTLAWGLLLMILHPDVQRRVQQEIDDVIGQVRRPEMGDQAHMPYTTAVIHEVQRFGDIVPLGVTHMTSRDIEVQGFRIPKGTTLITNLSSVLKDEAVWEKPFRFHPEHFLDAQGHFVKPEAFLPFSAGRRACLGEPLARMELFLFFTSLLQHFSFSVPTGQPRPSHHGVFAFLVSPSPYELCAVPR

In the case of `CC(C)C1(C)N=C(c2ncccc2C(=O)O)NC1=O` (stereo not given), the Potency entry in assay [1], in [2], in assay [3], in assay [4], in assay [5] and in assay [6] was “inactive” in each case. For the same compound, the Potency entry in assay [7], in [8], in [9], in [10], in assay [11] and in [12] was “inactive” each time. Also, the Potency result in assay [13], in assay [14], in assay [15] and in assay [16] was “inactive” throughout.

As for `C=CCc1ccc(OC(=O)Cc2ccccc2)c(OC)c1`, the Potency result in assay [1], in [2], in assay [3], in assay [4], in [5] and in assay [6] was “inactive” in each case. For the same compound, the Potency result in assay [7], in assay [8], in assay [9], in assay [10] and in assay [15] was “inactive” throughout. The Potency is 35.6 µM (active) in [11]; 22.4 µM (active) in [12]; 12.6 µM (active) in assay [13]; 35.6 µM (active) in assay [14]; 11.2 µM (active) in assay [16].

For `CCN(C(C)=O)c1cccc(-c2ccnc3c(C#N)cnn23)c1`, the Potency result in assay [1], in assay [2], in assay [3], in assay [4], in assay [5] and in [6] was “inactive” each time. In addition, the Potency entry in [19], in assay [8], in assay [9], in [10], in [11] and in assay [14] was “inactive” each time. Further, the Potency result in [15] and in [16] was “inactive” each time. Also, the max activation in [17] is -2.18%. In addition, the outcome in assay [18] was inactive. The Potency in [12] is 27.5 µM (active).

As for `CCOC(=O)NC(O)C(Cl)(Cl)Cl` (stereo not given), the Potency entry in assay [1], in [2], in [3], in assay [4], in assay [5] and in assay [6] was “inactive” throughout. Also, the Potency entry in assay [19], in assay [7], in [8], in assay [9], in assay [10] and in assay [11] was “inactive” each time. For the same compound, the Potency result in assay [13], in assay [14], in assay [15] and in [16] was “inactive” each time. Besides, in [17], the max activation was -1.22%. Moreover, in assay [18], the outcome was inactive.

As for `CN[C@@H](C)[C@H](O)c1ccccc1`, the Potency result in assay [1], in [2], in [3], in assay [4], in assay [5] and in [6] was “inactive” throughout. In addition, the Potency result in [19], in [7], in [8], in assay [9], in assay [10] and in assay [12] was “inactive” in each case. Moreover, the Potency result in assay [13], in assay [14], in assay [15] and in [16] was “inactive” each time. Moreover, the max activation in [17] was -0.788%. Besides, the result in assay [18] was inactive.

Consider `Nc1ccccc1C(=O)OCC(O)CO` (stereo not given), for which the Potency entry in assay [1], in [2], in assay [3], in assay [4], in assay [5] and in assay [6] was “inactive” throughout. The Potency entry in assay [7], in assay [8], in assay [9], in assay [10], in [11] and in assay [12] was “inactive” throughout. Also, the Potency entry in assay [13], in assay [14], in assay [15] and in [16] was “inactive” in each case.

On to `CC(=O)OC(c1ccccc1)C(Cl)(Cl)Cl` (stereo not given), for which the Potency result in [1], in [2], in assay [3], in assay [4], in [5] and in assay [6] was “inactive” throughout. Also, the Potency entry in [7], in [8], in assay [9], in assay [10], in assay [11] and in [12] was “inactive” in each case. Besides, the Potency result in assay [14] and in assay [16] was “inactive” each time.
